GALR2 ag: GALR2 receptor agonists, primary screen, cell-based. activation, % (test concentration not listed). Galanin receptor type 2 (Homo sapiens), O43603. 140,000 tested, 0.48% active. AID 803, 2007. GALR2-expressing cells, agonist activation read-out; in the data active = activation above about 5%, passing the limit was not always enough;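 note: 0% = vehicle buffer wells and 100% = reference agonist at full effect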
Target sequence (O43603 whole entry, looked up): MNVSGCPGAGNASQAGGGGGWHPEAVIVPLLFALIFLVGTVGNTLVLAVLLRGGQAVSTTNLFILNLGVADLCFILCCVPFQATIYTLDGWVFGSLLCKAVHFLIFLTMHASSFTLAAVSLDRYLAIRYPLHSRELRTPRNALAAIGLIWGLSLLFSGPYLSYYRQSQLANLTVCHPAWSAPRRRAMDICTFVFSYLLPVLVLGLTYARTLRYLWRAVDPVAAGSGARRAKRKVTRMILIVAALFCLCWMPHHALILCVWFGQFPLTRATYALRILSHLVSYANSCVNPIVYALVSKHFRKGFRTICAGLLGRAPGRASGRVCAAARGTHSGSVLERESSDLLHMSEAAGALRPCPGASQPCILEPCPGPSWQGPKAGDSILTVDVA
GALR2 antag: GALR2 antagonists in receptor-expressing cells, primary screen | inhibition, % at 4 µM | Galanin receptor type 2 (Homo sapiens), O43603 | AID 828, 2007 | 140,000 tested, 0.39% active | antagonist mode; in the data active = inhibition above about 27%;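 note: cells stimulated with galanin 1-16 at roughly its EC80; 0% = agonist challenge control and 100% = basal control without agonist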
S1P2 antag: human S1P2 receptor antagonists, primary screen, cell-based; cell-based S1P2 antagonist assay, inhibition at 5 uM; inhibition, % at 5 µM; 97,000 tested, 0.21% active; AID 736, 2007; in the data active = inhibition above about 45%;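 note: CRE beta-lactamase reporter cells expressing human S1P2 stimulated with S1P; 0% = agonist at EC80 alone and 100% = agonist plus reference antagonist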
S1P2 ag: S1P2 receptor agonists, primary screen, cell-based; S1P2-expressing cell line, agonist reporter read-out; activation, % at 4.5 µM; 97,000 tested, 0.46% active; AID 729, 2007; in the data active = activation above about 16%;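 note: 0% = vehicle low control and 100% = maximal reference agonist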
PLAP activator: PLAP enzyme activators, biochemical, luminescence, HTS; Alkaline phosphatase, placental type (Homo sapiens), P05187; purified PLAP enzyme, luminescent substrate read-out; active compounds read high; activation fold at 20 µM; 96,000 tested, 1.2% active; AID 696, 2007; in the data active = activation fold above about 2
Active calls of the source: *; . = not tested or not shown. Only some compounds are listed: those with a hit (about 2% of all), similar ones and a draw of the others.

SMILES	GALR2 ag	GALR2 antag	S1P2 antag	S1P2 ag	PLAP activator
Cc1cc(C)n2nc(SCc3cc(=O)n4ccccc4n3)nc2n1	-1	-10	-49	20*	.
CCc1cc(=O)oc2cc(OCC(=O)N(CC)CC)c(Cl)cc12	-3	-3	5	-1	1.1
C=CCn1c(SCC(=O)NC(=O)NCc2ccco2)nc2sc(C)c(C)c2c1=O	6.2*	-8	-25	-1	0.9
C/C(N)=C(/C#N)C(=O)CSc1nc2ccccc2c(=O)n1CCCOC(C)C	5.6*	-7	.	.	.
CC(C)CNC(=S)NNC(=O)c1ccc2c(c1)OCO2	-2	-7	4	-5	1.7
Cc1ccc(-c2cc(C(=O)N/N=C\c3cnn(C)c3C)c3ccccc3n2)cc1C	1	1	-2	-4	2*
CC[C@@H](NS(=O)(=O)c1ccc(C)cc1)C(=O)Oc1ccc2c3c(c(=O)oc2c1)CCC3	1	-27	.	.	.
CCOc1cccc(Nc2cc3n(c(=O)n2)CCc2cc(OC)c(OC)cc2-3)c1	0	10	-48	29*	1.1
CCOC(=O)c1ccc(N2C(=O)c3n[nH]c(C)c3C2c2cccnc2)cc1 (configuration not stated)	0	-19	19	0	2.3*
COc1ccccc1OCC(=O)OC/C(O)=C(\C#N)c1nc2ccccc2[nH]1	-1	-3	.	.	.
COc1ccc(Cn2c(-c3ccc(C)cc3)nc3c(c(=O)c4ccccc4n3C)c2=O)cc1	5.1*	-8	.	.	.
CCn1c2ccccc2c2nc3ccccc3nc21	1	-4	-36	19*	1.4
COc1cccc2sc(Nc3nnc(-c4ccc(F)cc4)o3)nc12	-3	-2	-1	-3	2.4*
COc1ccc(CCN2C(=O)c3[nH]nc(-c4ccccc4O)c3C2c2cccc(O)c2)cc1OC (configuration not stated)	-1	-1	3	-10	2.9*
CC1CCN(C(C(=O)Nc2ccc3c(c2)OCO3)c2ccccc2)CC1 (configuration not stated)	.	.	.	.	2.2*
Cc1ccccc1Nc1nc(N)nc(COC(=O)c2cccc(S(=O)(=O)N(C)C)c2)n1	0	-12	.	.	.
S=C(Nc1ccc(Cl)cc1)N1CCCC1	-1	12	.	.	.
O=C(Cn1ncc2c(=O)oc3ccccc3c21)Nc1nc2ccccc2s1	-1	-17	-4	-5	0.8
CCCOc1ccc(C2C(C(=O)OC)=CN(CCOC)C=C2C(=O)OC)cc1	6.9*	-13	-18	17*	2.1*
O=C1C2C3C=CC(CO)(O3)C2C(=O)N1c1ccccc1-c1ccccc1 (configuration not stated)	-1	76*	.	.	1.1
COc1ccccc1OCCCCN1CCN(c2ccccc2OC)CC1	-1	-6	15	-6	2.2*
CCN(c1ccc(C)c(C)c1)S(=O)(=O)c1c(C)[nH]c(=O)[nH]c1=O	0	7	-12	-1	1.1
CCc1ccc(N2CC(C(=O)Nc3ccc(C)c(S(=O)(=O)N4CCOCC4)c3)CC2=O)cc1 (configuration not stated)	-1	-10	2	-12	2*
CCCc1c(OCCCCc2nn[nH]n2)ccc(C(C)=O)c1O	-2	-13	.	.	.
O=C(c1ccco1)c1cn[nH]c1-c1ccc(Cl)cc1O	-1	2	-3	-7	2.9*
SMILES	GALR2 ag	GALR2 antag	S1P2 antag	S1P2 ag	PLAP activator
O=C(Nc1ccc2oc(-c3ccccc3Cl)nc2c1)c1ncn[nH]1	3	-11	-7	2	2*
N#Cc1nc(-c2cccc(Cl)c2)oc1NCc1cccnc1	-3	5	-38	4	2*
COc1cc(C(=O)Nc2ccc(-c3nc4cc(C)ccc4o3)c(O)c2)cc(OC)c1OC	0	-4	-21	-10	2.7*
Nc1nc2n(n1)C1(CCCCC1)C1=C(CCCC1)N2	0	-1	-8	-1	2.1*
CCOC(=O)c1sc2nccc(N(C)C)c2c1N=CNOCc1c(F)cccc1Cl	0	-16	-16	33*	1.6
COc1cccc(NC(=O)[C@@H]2CCCN2C(=O)C2CCN(S(=O)(=O)c3ccc(C)cc3)CC2)c1	0	-3	5	-6	2*
CCCCn1c(CN2CCN(c3cccc(Cl)c3)CC2)nc2c1c(=O)n(C)c(=O)n2C	-1	-20	1	-8	2.1*
O=C(NCCCCNC(=O)c1ccco1)c1ccco1	-2	2	6	-7	1
COc1ccccc1CNC(=O)[C@@H]1CCCN1C(=O)C1CCN(S(=O)(=O)c2ccc(C)cc2)CC1	0	3	.	.	1.6
COc1cc(-c2nnc(COC(=O)c3cc(C)nc4ccc(C)cc34)o2)cc(OC)c1OC	0	-25	-37	27*	1.8
CCN(CC)c1ncnc2c1ncn2Cc1c(Cl)cccc1Cl	1	-2	-75	19*	.
NC(=O)C1CCN(Cc2nc3cc(Cl)ccc3c(=O)[nH]2)CC1	-1	2	2	-2	2*
COc1ccccc1/C=C(\NC(=O)c1ccc(OC)c(OC)c1)C(=O)Nc1cc([N+](=O)[O-])ccc1C	0	-1	.	.	.
CCc1cc(=O)oc2cc(OCC(=O)O)c(Cl)cc12	-1	-6	-7	21*	1
CCc1c(C)nc2cc(-c3cc(OC)cc(OC)c3)nn2c1N1CCN(CCN2CCOCC2)CC1	0	-3	-31	-1	.
Cc1nc2ccc(C(C(F)(F)F)(C(F)(F)F)C(F)(F)F)cc2[nH]1	-1	1	2	-3	1.3
COc1ccc(CNCc2ccco2)cc1OCc1ccccc1	-2	-8	15	-7	0.9
CC(c1nnc(SCC(=O)N2CC(=O)Nc3ccccc32)n1Cc1ccccc1)N(C)C (configuration not stated)	-2	2	2	-2	2*
Cc1cc(C(=O)N/N=C/c2cc(Cl)cc([N+](=O)[O-])c2O)c2ccccc2n1	-2	-13	.	.	.
Cc1cc(NC(=O)CCSc2ccccc2)ccc1Br	-2	-7	.	.	.
CC(/C=N/NC(=O)c1n[nH]c2c1CCC2)=C\c1ccccc1	2	21	0	-3	1.5
Cc1ccccc1NC(=O)C1CCN(c2cc(-c3ccccc3)nc3ncnn23)CC1	-1	-5	-12	0	.
CCOc1ccc(OCC)c(NC(=O)C2CCCN(S(=O)(=O)c3c(C)noc3C)C2)c1 (configuration not stated)	-2	0	14	-7	1.1
Cc1cccc(-c2nnn3c2nc(NCCc2ccc(S(N)(=O)=O)cc2)c2ccccc23)c1	4	18	.	.	.
C=CCN1C(=O)C(CC(=O)Nc2ccc(C)cc2)SC1=Nc1c(C)n(C)n(-c2ccccc2)c1=O (configuration not stated)	-1	-7	-14	-4	2.1*
O=c1c(-c2nc3ccccc3s2)cccn1Cc1ccc(Cl)c(Cl)c1	12*	-13	-117	109*	1.1
Cc1csc(SCC(=O)Nc2sc3c(c2C#N)CCC3)n1	-1	4	-24	-3	1.1
O=C(COC(=O)CCCc1nc2ccccc2s1)Nc1ncc(Cl)cc1Cl	-1	-9	.	.	.
CC12CCC(C(=O)Nc3cccc4ccccc34)(C1Br)C2(C)C (configuration not stated)	-3	-5	21	-2	0.9

From PubChem BioAssay
